The nature of experiment [1]: NCI Yeast Anticancer Drug Screen. Data for the rad50 strain (AID 155).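 Further: 0% = growth of vehicle-only cultures of the same strain.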 The following applies: S. cerevisiae rad50 strain growth inhibition, stronger effect = higher value. A digest of the protocol: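 Inhibition values express reduced yeast growth in compound-treated cultures relative to vehicle-treated controls.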
A short description of experiment [2]: NCI Yeast Anticancer Drug Screen. Data for the mec2-1 strain (AID 157). The following applies: S. cerevisiae mec2-1 strain, stronger effect = higher value. A digest of the protocol: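 Yeast mec2-1 mutant treated with compound. Readout: growth inhibition vs vehicle controls.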
Experiment [3] is described as follows: NCI Yeast Anticancer Drug Screen. Data for the sgs1 mgt1 strain (AID 161).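 Further: 0% = growth of cultures given vehicle only.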 The following applies: S. cerevisiae sgs1 mgt1 strain, stronger effect = higher value. The gist of the method:
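Genetically altered yeast, compound exposure, growth inhibition relative to vehicle.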

Experiment [4] in a line: NCI Yeast Anticancer Drug Screen. Data for the cln2 rad14 strain (AID 165).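 Further: 0% = growth equal to vehicle treated cultures.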 The following applies: S. cerevisiae cln2 rad14 strain, stronger effect = higher value. A digest of the protocol: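 cln2 rad14 yeast strain; compound exposure; growth inhibition read vs vehicle controls.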
Experiment [5] is described as follows: NCI Yeast Anticancer Drug Screen. Data for the bub3 strain (AID 167). The following applies: S. cerevisiae bub3 mutant strain, stronger effect = higher value. A digest of the protocol: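 Steps: expose the mutant yeast strain to compound; grow alongside vehicle-treated cultures; measure growth; express inhibition against the vehicle cultures.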
Experiment [6] in a line: NCI Yeast Anticancer Drug Screen. Data for the mlh1 rad18 strain (AID 175). The following applies: S. cerevisiae mlh1 rad18 strain growth inhibition, stronger effect = higher value. The gist of the method: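 Yeast w/ defined DNA-repair lesions; compound exposure; growth vs vehicle controls → % inhibition.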
Where [7] appears, read: at 5.0 µM (retest, dose inferred, filed as 0.5).
Where [8] appears, read: at 50.0 µM (retest, dose inferred, filed as 5.0).

Each structure is given as a SMILES string. The panel holds about 79,000 compounds, 15% with a hit somewhere; the sample as a whole holds those more often. A number with no mark means an inactive call. Activity calls are given as the source filed them. No stated cut-off is given here; in the data, active means growth inhibition above about 70%; inactive means the rest.

For the molecule `O=c1[nH]c2c([N+](=O)[O-])cc(Cl)cc2nc1/C=C(\O)c1ccccn1`, the growth inhibition is 8% in experiment [1] (setting [7]); 61% in experiment [1] (setting [8]); 51.8% in experiment [1] (at 50.0 µM); -1% in experiment [2] (setting [7]); 26% in experiment [2] (setting [8]); 5.8% in experiment [2] (at 50.0 µM). For the same molecule, the growth inhibition in experiment [3] (setting [7]) was 7%; in experiment [3] (setting [8]) it was 41%; in experiment [3] (at 50.0 µM) it was 49.2%; in experiment [4] (setting [7]), 4%; in experiment [4] (setting [8]), 52%; in experiment [4] (at 50.0 µM), 37%. Also, the growth inhibition in experiment [5] (setting [7]) is 14%; in experiment [5] (setting [8]), 27%; in experiment [5] (at 50.0 µM) it was 12.1%; in experiment [6] (setting [7]), 11%; in experiment [6] (setting [8]), 46%; in experiment [6] (at 50.0 µM), 79.2% (active).
Consider `OC(COc1ccc(Cl)cc1)CN1CCN(c2cccc(Cl)c2)CC1` (stereo not given), for which the growth inhibition in experiment [1] (setting [7]) was 20%; in experiment [1] (setting [8]), 99% (active); in experiment [1] (at 50.0 µM), 95.8% (active); in experiment [2] (setting [7]), 37%; in experiment [2] (setting [8]) it was 100% (active); in experiment [2] (at 50.0 µM), 93.9% (active). Moreover, the growth inhibition is 80% (active) in experiment [3] (setting [7]); 100% (active) in experiment [3] (setting [8]); 98.5% (active) in experiment [3] (at 50.0 µM); 20% in experiment [4] (setting [7]); 99% (active) in experiment [4] (setting [8]); 85.8% (active) in experiment [4] (at 50.0 µM). The growth inhibition in experiment [5] (setting [7]) was 25%; in experiment [5] (setting [8]), 98% (active); in experiment [5] (at 50.0 µM), 95.5% (active); in experiment [6] (setting [7]) it was 62%; in experiment [6] (setting [8]) it was 99% (active); in experiment [6] (at 50.0 µM) it was 96.3% (active).
With `S=C1NC2=C(CSC/C2=C\c2ccccc2)C(c2ccccc2)N1` (stereo not given), the growth inhibition was 10% in experiment [1] (setting [7]); 96% (active) in experiment [1] (setting [8]); 60.2% in experiment [1] (at 50.0 µM); -8% in experiment [2] (setting [7]); 97% (active) in experiment [2] (setting [8]); 58.2% in experiment [2] (at 50.0 µM). Further, the growth inhibition was 8% in experiment [3] (setting [7]); 97% (active) in experiment [3] (setting [8]); 65.2% in experiment [3] (at 50.0 µM); 26% in experiment [4] (setting [7]); 96% (active) in experiment [4] (setting [8]); 68.8% in experiment [4] (at 50.0 µM). Further, the growth inhibition in experiment [5] (setting [7]) was -45%; in experiment [5] (setting [8]), 96% (active); in experiment [5] (at 50.0 µM), 73.1% (active); in experiment [6] (setting [7]), 35%; in experiment [6] (setting [8]) it was 97% (active); in experiment [6] (at 50.0 µM), 72.3% (active).
In the case of `Cc1ccc2ccc3ccc(C)nc3c2n1`, the growth inhibition in experiment [1] (setting [7]) was 94% (active); in experiment [1] (setting [8]), 93% (active); in experiment [1] (at 50.0 µM), 95.1% (active); in experiment [2] (setting [7]) it was 92% (active); in experiment [2] (setting [8]) it was 94% (active); in experiment [2] (at 50.0 µM) it was 96.3% (active). Also, the growth inhibition in experiment [3] (setting [7]) is 93% (active); in experiment [3] (setting [8]), 96% (active); in experiment [3] (at 50.0 µM), 96.5% (active); in experiment [4] (setting [7]) it was 91% (active); in experiment [4] (setting [8]), 89% (active); in experiment [4] (at 50.0 µM) it was 94.3% (active). For the same molecule, the growth inhibition is 96% (active) in experiment [5] (setting [7]); 94% (active) in experiment [5] (setting [8]); 97% (active) in experiment [5] (at 50.0 µM); 94% (active) in experiment [6] (setting [7]); 94% (active) in experiment [6] (setting [8]); 95.8% (active) in experiment [6] (at 50.0 µM).
As for `CCCC(=O)Nc1cc([N+](=O)[O-])ccc1O`, the growth inhibition in experiment [1] (setting [7]) is -129%; in experiment [1] (setting [8]) it was 97% (active); in experiment [1] (at 50.0 µM), 99.3% (active); in experiment [2] (setting [7]), -38%; in experiment [2] (setting [8]) it was 98% (active); in experiment [2] (at 50.0 µM), 90% (active). The growth inhibition is -51% in experiment [3] (setting [7]); 88% (active) in experiment [3] (setting [8]); 63.2% in experiment [3] (at 50.0 µM); -57% in experiment [4] (setting [7]); 84% (active) in experiment [4] (setting [8]); 96.7% (active) in experiment [4] (at 50.0 µM). Further, the growth inhibition in experiment [5] (setting [7]) is -57%; in experiment [5] (setting [8]), 97% (active); in experiment [5] (at 50.0 µM), 95.2% (active); in experiment [6] (setting [7]), -127%; in experiment [6] (setting [8]) it was 93% (active); in experiment [6] (at 50.0 µM), 98% (active).
As to `CC1(C)CCN(CCOC(=O)C(c2ccccc2)C2C=CCCC2)C1` (stereo not given), the growth inhibition in experiment [1] (setting [7]) was -3%; in experiment [1] (setting [8]), 46%; in experiment [1] (at 50.0 µM), 64.2%; in experiment [2] (setting [7]), 25%; in experiment [2] (setting [8]) it was 50%; in experiment [2] (at 50.0 µM), 56.6%. Moreover, the growth inhibition is 29% in experiment [3] (setting [7]); 69% in experiment [3] (setting [8]); 77% (active) in experiment [3] (at 50.0 µM); 3% in experiment [4] (setting [7]); 32% in experiment [4] (setting [8]); 73.7% (active) in experiment [4] (at 50.0 µM). Also, the growth inhibition was 4% in experiment [5] (setting [7]); 26% in experiment [5] (setting [8]); 69.8% in experiment [5] (at 50.0 µM); 38% in experiment [6] (setting [7]); 65% in experiment [6] (setting [8]); 70% in experiment [6] (at 50.0 µM).
`COC(=O)/C(C#N)=C(/SC)N(C)C`: the growth inhibition was 4% in experiment [1] (setting [7]); 7% in experiment [1] (setting [8]); 4.35% in experiment [1] (at 50.0 µM); 8% in experiment [2] (setting [7]); 15% in experiment [2] (setting [8]); 4.1% in experiment [2] (at 50.0 µM). The growth inhibition in experiment [3] (setting [7]) is 2%; in experiment [3] (setting [8]), 10%; in experiment [3] (at 50.0 µM), -10.3%; in experiment [4] (setting [7]), 6%; in experiment [4] (setting [8]), 7%; in experiment [4] (at 50.0 µM), 38.6%. For the same molecule, the growth inhibition in experiment [5] (setting [7]) is 0%; in experiment [5] (setting [8]) it was 7%; in experiment [5] (at 50.0 µM), 2.55%; in experiment [6] (setting [7]) it was 12%; in experiment [6] (setting [8]) it was 11%; in experiment [6] (at 50.0 µM), -10.3%.
In the case of `C=CS(=O)(=O)Cc1ccc(Cl)cc1`, the growth inhibition in experiment [1] (setting [7]) is -126%; in experiment [1] (setting [8]) it was 91% (active); in experiment [1] (at 50.0 µM), 98.6% (active); in experiment [2] (setting [7]), -31%; in experiment [2] (setting [8]), 91% (active); in experiment [2] (at 50.0 µM) it was 97.2% (active). Also, the growth inhibition in experiment [3] (setting [7]) was -33%; in experiment [3] (setting [8]), 91% (active); in experiment [3] (at 50.0 µM), 94.2% (active); in experiment [4] (setting [7]), -42%; in experiment [4] (setting [8]), 84% (active); in experiment [4] (at 50.0 µM), 93.9% (active). Further, the growth inhibition in experiment [5] (setting [7]) was -48%; in experiment [5] (setting [8]) it was 94% (active); in experiment [5] (at 50.0 µM), 97% (active); in experiment [6] (setting [7]), -108%; in experiment [6] (setting [8]), 95% (active); in experiment [6] (at 50.0 µM), 97.4% (active).
As for `O=[N+]([O-])c1ccc(CCCl)c(CCl)c1`, the growth inhibition in experiment [1] (setting [7]) is -150%; in experiment [1] (setting [8]), 94% (active); in experiment [1] (at 50.0 µM), 97.4% (active); in experiment [2] (setting [7]), -48%; in experiment [2] (setting [8]), 94% (active); in experiment [2] (at 50.0 µM) it was 98.8% (active). Also, the growth inhibition in experiment [3] (setting [7]) is -51%; in experiment [3] (setting [8]), 91% (active); in experiment [3] (at 50.0 µM), 91% (active); in experiment [4] (setting [7]), -50%; in experiment [4] (setting [8]), 92% (active); in experiment [4] (at 50.0 µM), 96.4% (active). Also, the growth inhibition in experiment [5] (setting [7]) was -55%; in experiment [5] (setting [8]) it was 79% (active); in experiment [5] (at 50.0 µM), 90.3% (active); in experiment [6] (setting [7]), -111%; in experiment [6] (setting [8]) it was 92% (active); in experiment [6] (at 50.0 µM), 89% (active).
`C/C(=N/NC(=S)Nc1ccc([N+](=O)[O-])cc1)c1cccc(/C(C)=N\NC(=S)Nc2ccc([N+](=O)[O-])cc2)n1`: the growth inhibition in experiment [1] (setting [7]) was 14%; in experiment [1] (setting [8]) it was 50%; in experiment [1] (at 50.0 µM), 19.6%; in experiment [2] (setting [7]), 5%; in experiment [2] (setting [8]) it was 72% (active); in experiment [2] (at 50.0 µM), 0.15%. The growth inhibition is 15% in experiment [3] (setting [7]); 87% (active) in experiment [3] (setting [8]); 35.5% in experiment [3] (at 50.0 µM); 19% in experiment [4] (setting [7]); 82% (active) in experiment [4] (setting [8]); -7.35% in experiment [4] (at 50.0 µM). Moreover, the growth inhibition in experiment [5] (setting [7]) was 21%; in experiment [5] (setting [8]), 94% (active); in experiment [5] (at 50.0 µM), 2.45%; in experiment [6] (setting [7]), 10%; in experiment [6] (setting [8]), 61%; in experiment [6] (at 50.0 µM), 14.4%.
